# According to the supplement of paper PMC3545927:
# The other results are listed elsewhere or left out. How many sequences the whole screen found active is unknown.
# B1: HC2281 (peptide)
# chain: CANLEVVTSTAGNASASA
# B2: FS-1035 (peptide)
# chain: CAMKSRLRRTAGNASASA
# B3: FS-971 (peptide)
# chain: CAAKGRAGRSAGNASASA
# B4: FS-515 (peptide)
# chain: CAVRGRAGRSAGNASASA
# B5: FS-81 (peptide)
# chain: CAQLSRAGRSAGNASASA
# B6: HC1258 (peptide)
# chain: CAPPSVASSSAGNASASA
# B7: FS-2628 (peptide)
# chain: CADHRRSVDSAGNASASA
# B8: FS-1998 (peptide)
# chain: CARCRRTVSMAGNASASA
# B9: FS-2548 (peptide)
# chain: CARCRRSVSSAGNASASA
# B10: FS-3077 (peptide)
# chain: CARSERDVLLAGNASASA
# B11: HC1362 (peptide)
# chain: CAGSWSTVSSAGNASASA
# B12: HC2113 (peptide)
# chain: CARDVVCCSMAGNASASA
# B13: HC2119 (peptide)
# chain: CAPDVVCCSMAGNASASA
# B14: HC1556 (peptide)
# chain: CASVAHDGAGAGNASASA
# B15: FS-3073 (peptide)
# chain: CARSARKSNFAGNASASA
# B16: FS-2085 (peptide)
# chain: CARSARPLVQAGNASASA
# B17: FS-3168 (peptide)
# chain: CARSARDTAQAGNASASA
# B18: FS-2302 (peptide)
# chain: CARSARDVSSAGNASASA
# B19: HC1501 (peptide)
# chain: CAYVGGPLTNAGNASASA
# B20: HC1470 (peptide)
# chain: CAQRVEFLVQAGNASASA
# B21: HC1256 (peptide)
# chain: CAARGSPPSVAGNASASA
# B22: HC897 (peptide)
# chain: CAETITLPQDAGNASASA
# B23: HC2155 (peptide)
# chain: CAHVVTSTWVAGNASASA
# B24: HC2503 (peptide)
# chain: CASTACSAHLAGNASASA
# B25: HC319 (peptide)
# chain: CARMAWDMMMAGNASASA
# B26: HC501 (peptide)
# chain: CATLPALSTGAGNASASA
# B27: HC614 (peptide)
# chain: CALKVPYFVRAGNASASA
# B28: FS-237 (peptide)
# chain: CAGASRSPRGAGNASASA
# B29: FS-777 (peptide)
# chain: CAGAARLPRGAGNASASA
# B30: HC208 (peptide)
# chain: CAGWLLSPRGAGNASASA
# B31: FS-759 (peptide)
# chain: CADRSRTPRGAGNASASA
# B32: FS-1677 (peptide)
# chain: CAPERRDVCWAGNASASA
# B33: HC458 (peptide)
# chain: CASRCGSGPWAGNASASA
# B34: FS-770 (peptide)
# chain: CAFPDRVKRNAGNASASA
# B35: FS-1427 (peptide)
# chain: CATWHRLRKGAGNASASA
# B36: FS-219 (peptide)
# chain: CACGKRFKKNAGNASASA
# B37: FS-362 (peptide)
# chain: CALRRRLRKQAGNASASA
# B38: FS-1879 (peptide)
# chain: CAERRRQAGAAGNASASA
# B39: FS-318 (peptide)
# chain: CAWLKRQKRNAGNASASA
# B40: FS-1234 (peptide)
# chain: CALRRRQKRQAGNASASA
# B41: HC393 (peptide)
# chain: CAFDQGWGPIAGNASASA
# B42: HC1936 (peptide)
# chain: CATTPCSGSGAGNASASA
# Target: furin, P09958
# Experiment: furin cleavage Z-score vs untreated control; higher = more cleavage, active = 3.5 or more, inactive = 1 or less, 8 variable residues between constant flanks
# Experimental: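 Multiplexed peptide-cDNA fusion cleavage assay. 8-mer variable peptides flanked by constant Cys-Ala (N-term) and Ala-Gly-Asn-Ala-Ser-Ala-Ser-Ala (C-term) and conjugated to a cDNA oligonucleotide were bead-immobilised via the N-terminus. They were treated with purified furin at a 1:10 enzyme:substrate ratio in 50 mM HEPES pH 7.5, 1 mM CaCl2, 100 mM NaCl for 7.5, 15 or 30 min. Released cDNA was counted by next-generation sequencing, and log counts versus no-furin controls were lowess-adjusted and converted to robust Z-scores.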
# furin, P09958, sequence (P09958 whole entry): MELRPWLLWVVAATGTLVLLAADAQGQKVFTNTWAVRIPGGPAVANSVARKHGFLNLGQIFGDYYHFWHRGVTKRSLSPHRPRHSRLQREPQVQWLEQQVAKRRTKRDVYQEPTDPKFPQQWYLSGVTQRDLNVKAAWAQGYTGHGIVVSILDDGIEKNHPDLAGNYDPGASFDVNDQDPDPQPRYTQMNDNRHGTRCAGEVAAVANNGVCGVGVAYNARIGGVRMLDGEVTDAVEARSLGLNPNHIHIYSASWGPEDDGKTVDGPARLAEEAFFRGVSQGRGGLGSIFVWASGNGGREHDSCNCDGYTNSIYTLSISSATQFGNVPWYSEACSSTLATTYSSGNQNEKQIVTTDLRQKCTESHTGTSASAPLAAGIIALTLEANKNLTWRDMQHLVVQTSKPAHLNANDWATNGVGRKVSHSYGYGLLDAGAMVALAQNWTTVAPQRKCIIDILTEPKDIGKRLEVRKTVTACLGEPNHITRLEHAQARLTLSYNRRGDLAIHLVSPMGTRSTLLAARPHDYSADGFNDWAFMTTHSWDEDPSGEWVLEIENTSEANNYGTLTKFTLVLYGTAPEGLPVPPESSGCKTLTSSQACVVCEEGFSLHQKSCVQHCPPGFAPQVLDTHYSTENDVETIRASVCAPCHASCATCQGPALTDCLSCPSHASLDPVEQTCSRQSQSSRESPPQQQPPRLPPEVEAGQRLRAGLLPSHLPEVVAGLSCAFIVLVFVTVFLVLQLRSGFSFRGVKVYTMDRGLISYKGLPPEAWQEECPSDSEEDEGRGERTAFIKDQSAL
Sequence,furin cleavage Z-score (7.5 min),furin cleavage Z-score (15 min),furin cleavage Z-score (30 min)
B1,0.776 (inactive),-1.12 (inactive),-0.725 (inactive)
B2,6.13 (active),6.71 (active),5.42 (active)
B3,7.82 (active),7.81 (active),6.06 (active)
B4,1.52,1.9,0.698 (inactive)
B5,6.21 (active),8.4 (active),8.08 (active)
B6,0.0747 (inactive),0.138 (inactive),0.956 (inactive)
B7,-1.5 (inactive),0.662 (inactive),1.77
B8,1.07,2.14,4.65 (active)
B9,4.14 (active),2.68,3.73 (active)
B10,1.87,-0.515 (inactive),0.482 (inactive)
B11,0.499 (inactive),-0.166 (inactive),-0.172 (inactive)
B12,0.281 (inactive),-1.32 (inactive),2.45
B13,-0.96 (inactive),1.32,-0.361 (inactive)
B14,-0.273 (inactive),-3.13 (inactive),0.415 (inactive)
B15,-1.18 (inactive),0.463 (inactive),-0.0584 (inactive)
B16,-2.45 (inactive),0.432 (inactive),-1.67 (inactive)
B17,5.29 (active),5.99 (active),5.11 (active)
B18,9.56 (active),8.78 (active),6.82 (active)
B19,-0.238 (inactive),-0.463 (inactive),-0.523 (inactive)
B20,-0.81 (inactive),1.84,0.832 (inactive)
B21,0.929 (inactive),-0.707 (inactive),1.93

Sequence,furin cleavage Z-score (7.5 min),furin cleavage Z-score (15 min),furin cleavage Z-score (30 min)
B22,-1.02 (inactive),0.648 (inactive),-1.05 (inactive)
B23,-1.33 (inactive),0.00684 (inactive),-0.368 (inactive)
B24,0.199 (inactive),1.42,-0.356 (inactive)
B25,-0.311 (inactive),-0.626 (inactive),-0.966 (inactive)
B26,-1.14 (inactive),0.758 (inactive),-0.483 (inactive)
B27,-0.584 (inactive),0.223 (inactive),0.218 (inactive)
B28,3.32,4.49 (active),5.42 (active)
B29,0.571 (inactive),1.37,2.25
B30,0.27 (inactive),-1.63 (inactive),0.774 (inactive)
B31,3.99 (active),4.25 (active),4.12 (active)
B32,-0.617 (inactive),-1.12 (inactive),0.841 (inactive)
B33,-0.489 (inactive),-1.8 (inactive),-0.818 (inactive)
B34,3.16,3.37,3.96 (active)
B35,-1.13 (inactive),-0.138 (inactive),-1.3 (inactive)
B36,1.2,-0.0472 (inactive),1.28
B37,4.47 (active),6.23 (active),5.78 (active)
B38,-0.934 (inactive),-0.697 (inactive),-1.89 (inactive)
B39,12.5 (active),12.8 (active),10.3 (active)
B40,11.3 (active),12.6 (active),9.62 (active)
B41,-0.624 (inactive),-1.32 (inactive),-0.893 (inactive)
B42,-2.04 (inactive),2.2,-0.763 (inactive)
